# Screening results: PubChem BioAssay, several laboratories
# An excerpt weighted towards active compounds, which were near 27% of everything screened.
# Cav32 inh = inhibitors of human Cav3.2 T-type calcium channel | Cav3.2-expressing cells, Fluo-4 calcium fluorescence FDSS; stronger effect = lower value | B-score at 10 µM | AID 449739 | O95180 | 100,000 tested, 4% active;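 active means single-dose well whose peak fluorescence ratio is a statistical outlier from its plate by either plate-standardised score or position-corrected B-score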
# CYP2C19 inh = human CYP2C19 inhibition; inhibition, % at 5 µM; CYP2C19 Supersomes, luciferin-H EGE luminescence, 30 min; 96,000 tested, 21% active;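 active means CYP2C19 inhibition above a set limit at 5 µM in the primary screen, cut at about 50% in these data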;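 further: plate controls were negative control wells for no effect and 2.5 mM tranylcypromine positive control for full effect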
# Target sequence (P33261 whole entry, looked up): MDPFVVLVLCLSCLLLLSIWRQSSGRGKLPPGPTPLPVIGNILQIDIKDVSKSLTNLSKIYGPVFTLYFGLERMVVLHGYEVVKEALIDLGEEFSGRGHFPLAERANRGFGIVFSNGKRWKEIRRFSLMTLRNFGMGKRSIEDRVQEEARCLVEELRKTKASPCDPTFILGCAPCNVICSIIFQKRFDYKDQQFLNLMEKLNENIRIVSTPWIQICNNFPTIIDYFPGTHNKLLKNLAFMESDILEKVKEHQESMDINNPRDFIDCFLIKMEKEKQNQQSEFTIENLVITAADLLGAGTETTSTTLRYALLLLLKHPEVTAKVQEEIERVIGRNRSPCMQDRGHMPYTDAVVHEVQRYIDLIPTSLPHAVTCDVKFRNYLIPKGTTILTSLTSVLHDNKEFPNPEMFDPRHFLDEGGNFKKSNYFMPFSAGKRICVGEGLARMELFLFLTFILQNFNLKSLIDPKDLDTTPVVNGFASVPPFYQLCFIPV
# CYP2C9 inhib = inhibitors of human CYP2C9 | P11712 | CYP2C9 Supersomes, luciferin-H conversion, luminescence | inhibition, % at 5 µM | 96,000 tested, 20% active;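 active means blocking of liver enzyme CYP2C9 beyond about 50% at 5 µM, limit read from the data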
# CYP2C19 act = increases human CYP2C19 enzyme activity | activation factor at 5 µM | AID 1025 | recombinant CYP2C19, luciferin-H EGE luminescence; stronger effect = higher value; 0 = fully inhibited enzyme, 1 = untreated enzyme | P33261 | 96,000 tested, under 10 active;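 active means activation factor of at least 2 at 5 µM in the primary screen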;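 further: 0 = wells with 2.5 mM tranylcypromine and 1 = vehicle-only wells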
# CYP2C9 activ = CYP2C9 (human) activation; recombinant CYP2C9, luciferin-H conversion, luminescence; stronger effect = higher value; factor 1 = untreated enzyme, 0 = blocked; activation factor at 5 µM; 96,000 tested, 1.4% active; AID 1024;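 active means activation factor of 2 or more for CYP2C9 at a 5 µM dose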;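 further: 0 = sulfaphenazole-blocked wells and 1 = vehicle-only wells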
# Numbers without * were called inactive; x = not tested or not shown.
SMILES,Cav32 inh,CYP2C19 inh,CYP2C9 inhib,CYP2C19 act,CYP2C9 activ
O=S(=O)(c1ccccc1)c1cnn(-c2ccccc2)c1-c1ccc(Cl)cc1,-3.9*,55*,23,0.4,0.8
COc1cccc(Nc2nc(-c3sc(NC(=O)CC(C)C)nc3C)cs2)c1,0.49,84*,86*,0.2,0.1
c1ccc2c(N3CCCC3)nc(-c3ccncc3)nc2c1,0.71,84*,48,0.2,0.5
CC1(c2nnc(-c3ccc(F)cc3)o2)CC(c2ccccc2)=NO1 (stereo unspecified),-0.8,x,x,x,x
CC(C)CCn1c(SCC(=O)c2ccccc2)nc2c1c(=O)[nH]c(=O)n2C,0.23,19,73*,0.8,0.3
COc1ccccc1NC(=O)CCSc1nnnn1C,x,7,-3,0.9,1
Fc1ccc(C(c2nnnn2C2CCCC2)N2CCN(Cc3ccncc3)CC2)cc1 (stereo unspecified),-0.44,91*,81*,0.1,0.2
COc1cccc(C2C(C(=O)OC(C)C)=C(C)Nc3ncnn32)c1 (stereo unspecified),-1,30,48,0.7,0.5
C(=C\c1ccccc1)/CSc1nnc(-c2ccccn2)n1Cc1ccco1,-5.5*,18,45,0.8,0.6
COc1ccc(S(=O)(=O)n2nc(OCc3cccs3)cc2N)cc1,-1.2,x,x,x,x
O=C(OCC(=O)N1CCN(c2ccccc2)CC1)c1ccc2ccccc2n1,-0.001,-1,-130,1,2.3*
Cc1cc(C)c(C(=O)c2ccc(C(=O)N(C(C)C)C(C)C)cc2)c(C)c1,-5.1,86*,82*,0.1,0.2
O=C(c1ccccc1)N1CCN(Cc2c[nH]c3ccccc23)CC1,0.81,65*,41,0.4,0.6
CCCc1c(CC)c(=N)c2ccccc2n1C,-0.42,-8,12,1.1,0.9
O=C(NCCn1ccc2ccccc21)C1CCCCC1,-0.13,x,x,x,x
CS(=O)(=O)Nc1ccccc1C(=O)Nc1ccccc1Cl,0.027,x,x,x,x
Cc1nn2c3c(cnc2c1-c1ccccc1)C(=O)CC(c1ccccc1)C3 (stereo unspecified),0.057,36,54*,0.6,0.5
CC(NS(=O)(=O)c1ccccc1)C(N)=O (stereo unspecified),0.045,-5,-23,1.1,1.2
CCOC(=O)C1CCN(S(=O)(=O)Cc2ccc(Cl)cc2)CC1,-0.18,87*,93*,0.1,0.1
O=C(NC1CCCCC1)C(c1ccco1)N(Cc1ccco1)C(=O)c1ccco1 (stereo unspecified),-0.18,65*,63*,0.4,0.4
O=C(C1CCC1)N1CCC(c2nc3c(nnn3Cc3c(F)cccc3Cl)c(=O)[nH]2)CC1,1.3,18,71*,0.8,0.3
COc1ccccc1N/C(N)=N/c1nc(CSc2ccc(C)cc2)cc(=O)[nH]1,-1.1,61*,61*,0.4,0.4
O=C(CN1C(=O)C2(OCCCO2)c2ccccc21)NCc1ccccc1,-1.3,64*,15,0.4,0.8
O=C(NCCN1C(=O)CSC1=O)c1ccccc1,0.11,-1,-14,1,1.1
Clc1ccc2c(NNc3ccccc3Cl)ccnc2c1,-0.87,25,60*,0.8,0.4
SMILES,Cav32 inh,CYP2C19 inh,CYP2C9 inhib,CYP2C19 act,CYP2C9 activ
C=CCn1c(SCC(=O)Nc2ccc3c(c2)OCO3)nc2ccccc2c1=O,0.028,-7,30,1.1,0.7
C=CCNC(=O)c1onc(CSc2ccc(F)c(F)c2)c1C(=O)O,0.11,44,77*,0.6,0.2
COc1cc(/C=C\C(=O)OCn2nnc3ccccc3c2=O)cc(OC)c1OC,-3.2,x,x,x,x
Cc1ccc(-n2nc(C)c3c2OC(N)=C(C#N)C3c2ccco2)cc1 (stereo unspecified),-0.27,18,37,0.8,0.6
CC1=CC(C)(C)C(C(=O)O)C(C(=O)O)C1 (stereo unspecified),-0.0066,-8,1,1.1,1
COc1ccc(S(=O)(=O)N2CCCCCC2)cc1C(=O)OCC(=O)NC(N)=O,1,10,21,0.9,0.8
COC(=O)c1cc(CC(=O)c2ccc(O)cc2O)c(C)o1,0.72,94*,54*,0.1,0.5
Cc1cccc(OCC(=O)Nc2nonc2NC(=O)COc2cccc(C)c2)c1,-2.6,x,x,x,x
c1ccc(-c2noc(CSc3nnnn3C3CCCCC3)n2)cc1,-5.7*,28,39,0.7,0.6
OCCNc1nc(Nc2ccccc2Oc2ccccc2)nc(N2CCCC2)n1,-0.033,x,x,x,x
COc1ccc(OCC(O)CNc2ccc(Br)cc2)cc1 (stereo unspecified),-4.2*,97*,90*,0,0.1
Cc1cccc(NC(=O)CSc2nnc(-c3ccc(S(=O)(=O)N4CCCC4)cc3)o2)c1,-0.45,17,66*,0.8,0.3
CN1CCN(S(=O)(=O)c2cccc(S(=O)(=O)c3ccc(Cl)cc3)c2)CC1,-0.46,-9,-114,1.1,2.1*
Cc1nc2sc(C(c3ccccc3)N3CCN(CCO)CC3)c(O)n2n1 (stereo unspecified),-0.99,x,x,x,x
CCCCCCCC1(C)NC(=O)N(c2ccccc2)N1 (stereo unspecified),-2.7,57*,24,0.4,0.8
N#CC1=C(N)NC(SCC(=O)Nc2ccc(Br)cc2)=C(C#N)C12CCCCC2,-6.5*,100*,96*,0,0
Cc1ccc(S(=O)(=O)NC(C)C(=O)Nc2ccc(C(N)=O)cc2)cc1 (stereo unspecified),0.085,11,23,0.9,0.8
C=CCOc1ccc(C(=O)N(Cc2ccc(N(C)C)cc2)C2CCS(=O)(=O)C2)cc1 (stereo unspecified),-0.85,2,15,1,0.9
Cc1ccc(C(=O)NCc2ccco2)cc1S(=O)(=O)Nc1cccc(Cl)c1,-6*,87*,98*,0.1,0
Cc1sc(NC(=O)c2ccccc2)c(C(=O)N2CCN(C)CC2)c1C,0.52,-1,-3,1,1
CCCCNC(=O)COC(=O)c1ccc(Cl)c(S(N)(=O)=O)c1,-0.59,-14,-49,1.1,1.5
Cc1occc1C(=O)Nc1ccc(S(=O)(=O)N2CCN(C)CC2)cc1,0.1,16,21,0.8,0.8
COc1ccc(NC(=O)CC2C(=O)N(c3cccc(OC)c3)C(=O)N2C(C)C)cc1 (stereo unspecified),-0.068,x,x,x,x
CCC(Cc1ccccc1)NC(=O)C1CCN(S(=O)(=O)c2c(C)noc2C)CC1 (stereo unspecified),1.2,-20,11,1.2,0.9
CCC(C)NS(=O)(=O)c1ccc(NC(=O)c2c(-c3ccccc3)noc2C)cc1 (stereo unspecified),-1.9,86*,62*,0.1,0.4
